Here are results for 60 molecules from PubChem BioAssay AID602438 (Sanford-Burnham Center for Chemical Genomics, 2012).

What is called inhibition is the change of the read-out against control, counted positive when it falls.

About 3,100 (0.86%) of roughly 360,000 compounds were called active. This is one part of a sample in which actives are shown more often than they occur.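 How the source made its calls: active means inhibition or corrected inhibition above about 18%, plus a signal ratio from 0.5 to 1.5 (limit read from the data, passing the limit was not always enough); inactive means the rest.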

Neuropilin-1 (Homo sapiens), sequence (O14786 whole entry, looked up): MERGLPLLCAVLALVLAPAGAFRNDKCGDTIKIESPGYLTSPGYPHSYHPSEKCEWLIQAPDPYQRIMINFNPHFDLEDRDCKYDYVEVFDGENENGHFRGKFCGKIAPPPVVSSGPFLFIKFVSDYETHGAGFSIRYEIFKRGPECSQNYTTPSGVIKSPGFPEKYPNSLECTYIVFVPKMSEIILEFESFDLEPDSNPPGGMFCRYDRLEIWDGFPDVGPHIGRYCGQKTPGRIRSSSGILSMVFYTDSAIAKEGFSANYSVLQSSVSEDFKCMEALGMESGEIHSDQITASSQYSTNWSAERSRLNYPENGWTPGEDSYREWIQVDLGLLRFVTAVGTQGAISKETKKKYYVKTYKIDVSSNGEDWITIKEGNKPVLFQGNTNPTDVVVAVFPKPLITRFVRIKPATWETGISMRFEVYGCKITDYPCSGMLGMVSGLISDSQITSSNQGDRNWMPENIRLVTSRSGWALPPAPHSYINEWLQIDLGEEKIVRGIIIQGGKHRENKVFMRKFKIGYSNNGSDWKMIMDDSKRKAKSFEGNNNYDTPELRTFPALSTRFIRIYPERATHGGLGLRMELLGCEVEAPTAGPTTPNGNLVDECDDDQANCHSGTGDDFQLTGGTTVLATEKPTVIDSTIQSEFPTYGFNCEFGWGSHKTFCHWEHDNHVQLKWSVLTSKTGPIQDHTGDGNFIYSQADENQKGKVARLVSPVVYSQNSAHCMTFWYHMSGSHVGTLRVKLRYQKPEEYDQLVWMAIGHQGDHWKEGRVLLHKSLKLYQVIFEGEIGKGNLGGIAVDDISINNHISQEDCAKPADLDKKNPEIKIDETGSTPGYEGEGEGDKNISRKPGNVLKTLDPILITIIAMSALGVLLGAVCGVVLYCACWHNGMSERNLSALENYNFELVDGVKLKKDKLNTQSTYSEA

This experiment addresses Neuropilin-1 (Homo sapiens) (UniProt O14786). As to the kind of experiment: modulators of CendR peptide binding to NRP-1, primary screen, biochemical, fluorescence polarization, uHTS (AID 602438). As to conditions: FAM-RPARPAR peptide binding to NRP-1, fluorescence polarization; at 25 µM; stronger effect = higher value. Background: In fluorescence polarisation assays a small probe gives low polarisation when free and higher when bound to something large.
As to `O=C(c1ccccc1)c1cccn1CC(=O)N1CCN(c2ccc(F)cc2)CC1`, the inhibition is -4.3% (inactive).

As for `CC(=O)N1c2ccc(S(=O)(=O)N3CCC(C(=O)NC4CCCC(C)C4C)CC3)cc2CC1C` (stereo not given), the inhibition was 1.3% (inactive).

As to `Cc1c(CCO)c(=O)n(-c2ccccc2)n1S(=O)(=O)c1ccc(F)cc1`, the inhibition was -66% (inactive).

With `CC(=O)Nc1ccc(NC(=O)COc2ccccc2C(=O)Nc2cccc(Cl)c2Cl)cc1`, the inhibition is 4.5% (inactive).

For the molecule `COc1cccc2c(O)cc(=O)n(C)c12`, the inhibition was 19.9% (active).

Take `CCN(CC)N=Nc1cccc(NC(C)=O)c1`: the inhibition was 1.7% (inactive).

On to `COc1ccc(-c2c(C#N)cnc(C)c2C)c(O)c1OC`, for which the inhibition was 37.9% (active).

In the case of `COc1ccc(N(CC(=O)NCCSCc2cccc(Cl)c2)S(C)(=O)=O)cc1`, the inhibition is -7.7% (inactive).

Consider `CCN(CC)C(=O)N1CCN(C(=O)c2ccc(C)cn2)CC1`, for which the inhibition was 0.3% (inactive).

As to `CC(NCCO)C(=O)C12CC3CC(CC(C3)C1)C2` (stereo not given), the inhibition is 6.1% (inactive).

For `C[C@@H]1CN([C@H](C)CO)C(=O)CCCn2cc(nn2)CO[C@H]1CN(C)S(C)(=O)=O`, the inhibition was -4.3% (inactive).

As to `O=C(COC(=O)c1ccccn1)NNC(=O)c1ccc([N+](=O)[O-])cc1`, the inhibition is 2.2% (inactive).

With `CCOC(=O)c1ccc(NC(=S)N2CCN(c3ccccn3)CC2)cc1`, the inhibition is 11.2% (inactive).

`CC(C)(CNC(=O)c1cc(=O)[nH]c2ccccc12)N1CCOCC1`: the inhibition is 9.2% (inactive).

As for `CCN(CC(=O)Nc1ccc(OC)cc1)C(=O)c1ccc(=O)n(Cc2ccccc2)n1`, the inhibition was 4.7% (inactive).

Turning to `COc1ccc(C2=Nn3c(nnc3-c3ccccc3OC)SC2)cc1OC1CCCC1`, the inhibition was 2.4% (inactive).

For `COc1ccc2oc(N)c(C=O)c(=O)c2c1`, the inhibition is 13.3% (inactive).

For `COc1ccccc1N(CCOc1ccccc1)S(=O)(=O)c1ccccc1`, the inhibition is 26.1% (active).

Take `COc1ccc(Cn2c(=O)sc3ccccc32)cc1OC`: the inhibition is -6.5% (inactive).

In the case of `O=C(O)C1CCN(c2ccc([N+](=O)[O-])cc2[N+](=O)[O-])CC1`, the inhibition was 27.4% (active).

With `Cc1ccc(-c2nc(C)sc2CC(=O)OCC(=O)Nc2c(F)cccc2F)cc1`, the inhibition is 24.9% (active).

With `CN(C)C(=S)N=c1ssc(=S)n1Cc1ccco1`, the inhibition was -2.5% (inactive).

On to `COc1ccc(O)c(/C=N/N=C/c2cccc([N+](=O)[O-])c2)c1`, for which the inhibition was 6.7% (inactive).

On to `CN(C)c1ccc(Nc2c3c4c(cccc4n(C)c2=O)C(=O)c2ccccc2-3)cc1`, for which the inhibition is 28.9% (active).

Regarding `COc1ccc(C2CC(c3cccs3)=NN2C(=O)CSc2nncs2)cc1OC` (stereo not given), the inhibition is 28.8% (active).

`Cc1ccc(OCCNC(=O)CCNS(=O)(=O)c2ccc(Br)cc2)cc1`: the inhibition is 4.5% (inactive).

As for `O=C(CP(=O)(c1ccccc1)c1ccccc1)N1CCOCC1`, the inhibition was 12.2% (inactive).

Take `Cc1cccc(C)c1NC(=O)C1(N(C(=O)c2ccccn2)c2ccc(O)cc2)CCCCC1`: the inhibition is -2.4% (inactive).

Regarding `Cc1ccccc1CCN(CC(=O)NC1CCCCC1)C(=O)c1csnn1`, the inhibition was -9.2% (inactive).

As for `Cc1ccc(C2=Nc3c(ccc4ccccc34)C(c3ccncc3)=NN2)cc1`, the inhibition was 25.8% (active).

As to `O=C(O)CSCc1ccc(C(=O)O)o1`, the inhibition was -7.1% (inactive).

Turning to `CCOC(=O)[C@]12CCC=C1N(Cc1ccccc1)C(=O)[C@H](CC(=O)N1CCCC1)C2`, the inhibition was -23.1% (inactive).

In the case of `O=C1CCC/C=C/C[C@@H](CC(=O)N(CCO)Cc2ccccc2)C(=O)NC[C@H](c2ccccc2)O1`, the inhibition was 4.9% (inactive).

On to `CCCCCCNC(=O)O[C@]12C[C@@H](C(=O)OC)[C@@H](C(=O)OC)C[C@@]1(O)CN(S(=O)(=O)c1ccc(C)cc1)C2`, for which the inhibition is -8.7% (inactive).

On to `CCOC(=O)N1CCN(C(=O)c2nn(-c3ccc(C)cc3)c(=O)c3c2c2ccccc2n3C)CC1`, for which the inhibition was 17.7% (active).

Regarding `CC(=O)N1CCC(C(=O)OCc2ccc(Cl)cc2)(c2ccccc2)CC1`, the inhibition was -3% (inactive).

Take `CC(=O)NC(Cc1ccc(F)cc1)C(=O)O` (stereo not given): the inhibition is -13.6% (inactive).

As to `O=C(C1CCCN1S(=O)(=O)c1ccc(Br)cc1)N1CCOCC1` (stereo not given), the inhibition is 6.9% (inactive).

Turning to `Cc1ccc(OCC(=O)Nc2ccc(C(=O)O)cc2NC(=O)COc2ccc(C)c(C)c2)cc1C`, the inhibition is 0.7% (inactive).

With `COc1ccc(CNC(=O)C2CCN(C(=O)c3ccco3)CC2)cc1`, the inhibition is -1% (inactive).

Consider `COc1cc(/C=C/c2ccc(/C=C/c3cc(OC)c(OC)c(OC)c3)cc2)cc(OC)c1OC`, for which the inhibition is 20.5% (active).

Take `CN=C(c1ccccc1)c1c(C)cccc1C`: the inhibition was 1.9% (inactive).

As to `CCOCCC(=O)Nc1ccc2c(c1)c(=O)n(C)n2-c1ccc2ccccc2c1`, the inhibition is -1.8% (inactive).

Turning to `CC(C)(C)NC(=O)C(c1ccncc1)N(C(=O)CNC(=O)c1ccco1)c1ccc2c(c1)OCO2` (stereo not given), the inhibition is 4% (inactive).

Consider `O=C(NCCN1CCOC1=O)C1CCC(=O)N(CCc2ccc(Cl)cc2)C1` (stereo not given), for which the inhibition was -0.8% (inactive).

With `CCOC(=O)N1CCC(N(CCOC)C(=O)Nc2ccc(C)c(C)c2)CC1`, the inhibition was -9.1% (inactive).

Take `CCc1ccnc(NC(=O)Nc2ccc(OCc3ccccc3)cc2)c1`: the inhibition was 2.7% (inactive).

`CCOc1ncccc1C(=O)Nc1ccc(S(=O)(=O)Nc2nc(C)cc(C)n2)cc1`: the inhibition is -0.6% (inactive).

On to `COC(=O)Nc1nc2ccc(Sc3ccccc3)cc2[nH]1`, for which the inhibition was -0.3% (inactive).

As to `CC(C)Oc1ccc(CCC(=O)NNC(=S)NCc2ccccc2)cc1`, the inhibition was 37.4% (active).

`O=C(COc1ccc(/C=N/NS(=O)(=O)c2ccccc2)cc1)NCCc1ccccc1`: the inhibition is 31.8% (active).

With `O=C(OCc1ccccc1)N1CCC2CC1c1cc(N3CCN(S(=O)(=O)c4cc(Cl)cc(Cl)c4)CC3)ccc12` (stereo not given), the inhibition was 7.8% (inactive).

Regarding `O=C(CC1SC(=Nc2ccccc2F)N(CCN2CCOCC2)C1=O)Nc1ccc(F)cc1F` (stereo not given), the inhibition is -6.8% (inactive).

Turning to `CC(=O)NC(Cc1c[nH]c2ccccc12)C(=O)NCCc1ccccc1` (stereo not given), the inhibition is 6.7% (inactive).

For `Cc1ccc(OCc2nnc(NC(=O)OCC(C)C)s2)cc1`, the inhibition was 19.5% (active).

In the case of `COc1ccccc1CCNS(=O)(=O)c1cc2c3c(c1)C(C)C(=O)N3CCC2` (stereo not given), the inhibition was -11.3% (inactive).

For `CSc1ccccc1NC(=O)c1cc(Cl)sc1Cl`, the inhibition is -5.4% (inactive).

Turning to `COC(=O)c1c(NC(=O)COC(=O)[C@@H](NS(=O)(=O)c2ccccc2)C(C)C)sc2c1CCC2`, the inhibition is -8.2% (inactive).

For the molecule `O=C(c1ccc(F)cc1)n1c(=S)nc2ccccn21`, the inhibition is -0.8% (inactive).

For `CCCc1cc(=O)oc2c(C)c(OCC(=O)NCc3ccccn3)ccc12`, the inhibition is -1% (inactive).
